Screening data as filed in PubChem.
MEX-5 binding = MEX-5 zinc finger RNA-binding disruptors – biochemical, C. elegans, fluorescence polarization, MLPCN library, primary screen; Zinc finger protein mex-5 (Caenorhabditis elegans), Q9XUB2; AID 1832, 2009; 300,000 compounds, 0.38% hits; MEX-5/FITC-TCR2 RNA binding; active compounds read low; activity score (negative = inhibition of binding), % at 10 µM;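 active = inhibition past about -25% in most replicates, and total fluorescence under double the plate's negative control median, limit read from the data; inconclusive = replicates evenly split on the limit, or fluorescence at least double controls; inactive = too little inhibition in most replicates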
Target sequence (Q9XUB2 whole entry, looked up): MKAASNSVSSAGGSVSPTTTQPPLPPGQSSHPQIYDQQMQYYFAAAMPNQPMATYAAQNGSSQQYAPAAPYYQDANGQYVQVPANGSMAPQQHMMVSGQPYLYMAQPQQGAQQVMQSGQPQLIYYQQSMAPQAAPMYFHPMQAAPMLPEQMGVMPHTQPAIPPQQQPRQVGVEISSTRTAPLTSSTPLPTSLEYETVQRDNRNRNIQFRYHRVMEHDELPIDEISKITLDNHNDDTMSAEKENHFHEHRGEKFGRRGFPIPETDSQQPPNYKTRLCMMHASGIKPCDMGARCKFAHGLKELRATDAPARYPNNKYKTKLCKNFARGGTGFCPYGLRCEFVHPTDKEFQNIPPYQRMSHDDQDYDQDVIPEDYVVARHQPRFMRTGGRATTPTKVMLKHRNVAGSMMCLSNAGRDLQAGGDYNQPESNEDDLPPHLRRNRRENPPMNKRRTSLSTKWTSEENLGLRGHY
Yeast superoxide = reduction of superoxide in aged yeast, primary screen, HTS; S. cerevisiae aged cells, superoxide DHE fluorescence; active compounds read low; superoxide response (% of plate mean), % at 10 µM; 330,000 compounds, 0.18% hits;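 active = superoxide response under a set limit, about three screen SD below normal, cut at about 65% in these data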;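 also: yeast aged for seven days with compound at 30 °C before DHE staining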
LANA-H2B inh = blockers of LANA interaction with H2A/H2B – biochemical, FP readout, HTS, primary screen | cell-free LANA-H2A/H2B peptide, fluorescence polarization | inhibition, % (test concentration not listed) | 320,000 compounds, 0.6% hits | AID 2629, 2010; in the data active = inhibition mostly above about 10%, no sharp cut-off; inactive = mostly below about 6.7%
Bcl-xL primary = inhibitors of human Bcl-xL, primary screen, biochemical, fluorescence polarization, HTS; Bcl-2-like protein 1 (Homo sapiens), Q07817; GST-Bcl-xL / FITC-Bim BH3 peptide fluorescence polarization; inhibition, % at 10.9 µM; 320,000 compounds, 0.7% hits;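 active = inhibition above the mean of all tested compounds plus 3 SD, cutoff set per campaign, cut at about 30% in these data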;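 also: inhibitors lower millipolarization by displacing the labeled peptide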
MCL1-BIM inh = inhibitors of MCL1 binding to BIM-BH3, primary screen, biochemical, fluorescence polarization | inhibition, % at 10.9 µM | 320,000 compounds, 0.68% hits | GST-MCL1 / FITC-Bim-BH3 fluorescence polarization | AID 2057, 2009;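 active = inhibition above the mean inhibition of all tested compounds plus 3 SD, set per campaign, cut at about 40% in these data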;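 also: higher means more loss of mP so more displacement of Bim peptide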
GLD-1 TGE inh = GLD-1/TGE RNA complex disruptors, primary screen, biochemical, fluorescence polarization. Female germline-specific tumor suppressor gld-1 (Caenorhabditis elegans), Q17339. purified GLD-1 + fluorescein TGE RNA. inhibition, % at 5.96 µM. 320,000 compounds, 0.44% hits;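 active = percent inhibition above a per-plate cutoff, the plate mean of test compounds plus 3 SD, cut at about 30% in these data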
BCLXL inh confirm = Bcl-xL inhibitors blocking Bim BH3 binding, confirmation, counter-screen for MCL1 inhibitor project, biochemical, fluorescence polarization; shares compounds with MCL1-BIM inh; GST-Bcl-xL / FITC-Bim BH3 peptide FP binding; inhibition, % at 10.9 µM; 1,700 compounds, 54% hits;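 active = inhibition above a cutoff equal to the mean inhibition of all tested compounds plus 3 SD, cut at about 30% in these data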
MCL1 inh confirm = inhibitors of MCL1 binding to BIM-BH3, confirmation, biochemical, fluorescence polarization, triplicate; shares compounds with MCL1-BIM inh; GST-MCL1 / FITC-Bim-BH3 fluorescence polarization; inhibition, % at 10.9 µM; 1,700 compounds, 61% hits;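 active = inhibition above the average of all tested compounds plus 3 SD, cut at about 40% in these data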
Large screens that a line does not name were inactive (follow-up assays come after a bar, where shown). Shown are actives, neighbours in structure and some others; about 1.9% of the full set was active somewhere.

Cc1ccc(OC(F)F)c(N2C(=O)C3C4CCC(O4)C3C2=O)c1 (configuration not stated)	none (no result: MEX-5 binding)
O=c1cc(C(F)(F)F)c2cc3c4c(c2o1)CCCN4CCC3	MEX-5 binding inconclusive, Bcl-xL primary active, MCL1-BIM inh active, GLD-1 TGE inh active | BCLXL inh confirm 179 | MCL1 inh confirm active
Cc1ncc(CNC(=O)N(CCCl)N=O)c(N)n1	none (no result: MEX-5 binding)
O=c1[nH]c(=S)n(-c2ccc(Br)cc2)c(O)c1C=Nc1ccc(N2CCOCC2)cc1	Bcl-xL primary 170, MCL1-BIM inh active | BCLXL inh confirm active | MCL1 inh confirm active
O=C1NC(=S)NC(=O)C1=Cc1ccc(Br)s1	MCL1-BIM inh 46 | BCLXL inh confirm inactive | MCL1 inh confirm 53
COC(=O)C1=C(c2ccc(C(C)=O)cc2)C[C@@H]2CC[C@H]1N2C(=O)NC(C)C	none (no result: MEX-5 binding)
Nc1ccc2ccc3cccc[n+]3c2c1	MEX-5 binding inconclusive, LANA-H2B inh 36, Bcl-xL primary active, MCL1-BIM inh active, GLD-1 TGE inh 63 | BCLXL inh confirm active | MCL1 inh confirm active
COc1ccc2c(c1)NP(=S)(Oc1ccccc1)N2 (configuration not stated)	MEX-5 binding -47, Bcl-xL primary 50, MCL1-BIM inh 57 | BCLXL inh confirm 56 | MCL1 inh confirm 82
CCOC(=O)c1ccccc1C(=O)OCC	Bcl-xL primary 63, MCL1-BIM inh 74, GLD-1 TGE inh 43 | BCLXL inh confirm 60 | MCL1 inh confirm 72
Cc1ccccc1NC(=O)Cc1nc(COC(=O)Cc2ccccc2)cs1	Bcl-xL primary 152, MCL1-BIM inh active, GLD-1 TGE inh 137 (no result: MEX-5 binding) | BCLXL inh confirm inactive | MCL1 inh confirm inactive
CC(=O)n1cc(C=C2C(=O)NC(=O)NC2=O)c2ccccc21	none
COC(=O)C1=C(c2ccc(F)cc2F)C[C@@H]2CC[C@H]1N2C(=O)NCc1ccc(F)cc1	none (no result: MEX-5 binding)
O=C(COC(=O)Cc1ccccc1)Nc1cccnc1Cl	none
CCC(C)c1ccc(N2C(=O)NC(=O)/C(=C/c3cccn3CCOc3ccc(C)cc3)C2=O)cc1 (configuration not stated)	Bcl-xL primary 80, MCL1-BIM inh 113 | BCLXL inh confirm 42 | MCL1 inh confirm 53
CN1CCc2nc3sc(C#N)c(N)c3c(-c3cccs3)c2C1	none
CC[C@H]1C2C[C@H]3[C@@H]4N(C)c5ccccc5C45C[C@H](C2[C@H]5O)N3[C@@H]1O (some centres not stated)	none (no result: MEX-5 binding)
COC(=O)C1=C(c2ccc(F)cc2F)C[C@@H]2CC[C@H]1N2C(=O)NCCOc1ccccc1	MCL1-BIM inh 119 (no result: MEX-5 binding) | BCLXL inh confirm inactive | MCL1 inh confirm inactive
Ic1ccccc1CN[C@@H]1C2CCN(CC2)[C@@H]1C(c1ccccc1)c1ccccc1	none (no result: MEX-5 binding, LANA-H2B inh)
COC(=O)C1=C(c2cccc(C#N)c2)C[C@@H]2CC[C@H]1N2C(=O)NCc1cccc2ccccc12	none (no result: MEX-5 binding)
Cc1cc2c(C(F)(F)F)cc(=O)oc2c2c1NCCC2	Bcl-xL primary 112, MCL1-BIM inh 146, GLD-1 TGE inh 112 | BCLXL inh confirm 95 | MCL1 inh confirm 94
Cn1cc(C=C2C(=O)NC(=O)NC2=O)c2ccccc21	MEX-5 binding inconclusive, Bcl-xL primary active, MCL1-BIM inh active | BCLXL inh confirm active | MCL1 inh confirm active
